Source: PubChem BioAssay AID1159580 (chemical genetic matrix, 2015)
The whole screen tested about 5,500 compounds, of which about 2,000 (36%) were called active. Another 18% or so got no clear call; they are omitted. Rule as the data show it: active = normalized growth mostly below about 0.91 (no sharp cut-off); inconclusive = no clear call, values can overlap the other calls; inactive = mostly above about 0.92. Some of the results follow.

Assay: chemical genetic growth profiling, strain panel (AID 1159580);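 also: tested at 20 µM; growth read once vehicle control cultures reached saturation at 30 °C; 1 = growth at the plate median or of vehicle wells; lower values mean less growth of the strain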
Conditions: S. cerevisiae deletion strains, growth OD

Measured: normalized growth

CC(=O)NCCc1ccc(O)c(O)c1
inactive: locus YAL013W, strain DEP1, stronger effect = lower value 1.03 | locus YAL040C, strain CLN3, stronger effect = lower value 1.01 | locus YDR363W, strain ESC2, stronger effect = lower value 1.05 | locus YER002W, strain NOP16, stronger effect = lower value 1 | locus YJR075W, strain HOC1, stronger effect = lower value 1.02 | locus YNL128W, strain TEP1, stronger effect = lower value 0.999 | locus YNL153C, strain GIM3, stronger effect = lower value 0.986 | locus YNL175C, strain NOP13, stronger effect = lower value 1.01 | locus YNL197C, strain WHI3, stronger effect = lower value 1.01 | locus YNL224C, strain SQS1, stronger effect = lower value 0.998 | locus YOR083W, strain WHI5 (second series), stronger effect = lower value 1.02 | locus YPL241C, strain CIN2, stronger effect = lower value 1.01
